# CYP2C9 act – increases human cytochrome P450 2C9 activity. P11712. recombinant CYP2C9, luciferin-H conversion, luminescence; hits give high values; factor 1 = untreated enzyme, 0 = blocked. activation factor at 5 µM. 1.4% of 96,000 active. AID 1024;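 active = activation factor of 2 or more for CYP2C9 at a 5 µM dose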;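 note: 0 = sulfaphenazole-blocked wells and 1 = vehicle-only wells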
# Target sequence (P11712 whole entry, looked up): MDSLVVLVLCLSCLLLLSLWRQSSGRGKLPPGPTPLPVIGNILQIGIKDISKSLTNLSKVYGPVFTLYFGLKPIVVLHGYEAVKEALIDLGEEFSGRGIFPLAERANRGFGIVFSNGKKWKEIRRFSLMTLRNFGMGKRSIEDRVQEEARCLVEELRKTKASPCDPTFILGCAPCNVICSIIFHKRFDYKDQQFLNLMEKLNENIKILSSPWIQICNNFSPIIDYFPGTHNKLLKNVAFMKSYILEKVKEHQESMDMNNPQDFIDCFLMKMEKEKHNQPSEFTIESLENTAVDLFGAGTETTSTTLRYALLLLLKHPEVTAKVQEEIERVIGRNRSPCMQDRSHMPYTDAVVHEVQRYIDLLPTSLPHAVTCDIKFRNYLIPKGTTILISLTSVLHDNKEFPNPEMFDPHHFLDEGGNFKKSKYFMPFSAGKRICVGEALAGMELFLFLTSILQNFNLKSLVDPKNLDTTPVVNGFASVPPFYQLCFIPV
# CYP2C19 inhib – human CYP2C19 inhibition | CYP2C19 Supersomes, luciferin-H EGE luminescence, 30 min | P33261 | AID 778 | inhibition, % at 5 µM | 21% of 96,000 active;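 active = CYP2C19 inhibition above a set limit at 5 µM in the primary screen, cut at about 50% in these data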;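 note: plate controls were negative control wells for no effect and 2.5 mM tranylcypromine positive control for full effect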
# PostGolgi ctrl – growth of the yeast control strain, post-Golgi counter-screen. efflux-deficient yeast background strain, growth absorbance A615, 16 h. 5% of 98,000 active. inhibition, % at 10 µM
# CYP2C19 activ – activators of human cytochrome P450 2C19 | P33261 | recombinant CYP2C19, luciferin-H EGE luminescence; hits give high values; 0 = fully inhibited enzyme, 1 = untreated enzyme | activation factor at 5 µM | 96,000 tested, under 10 active | AID 1025;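 active = activation factor of at least 2 at 5 µM in the primary screen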;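 note: 0 = wells with 2.5 mM tranylcypromine and 1 = vehicle-only wells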
# CYP2C9 inhib – blocks human cytochrome P450 2C9; P11712; inhibition, % at 5 µM; 20% of 96,000 active; CYP2C9 Supersomes, luciferin-H conversion, luminescence; AID 777;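 active = blocking of liver enzyme CYP2C9 beyond about 50% at 5 µM, limit read from the data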
# PostGolgi yeast – growth inhibition of a yeast mutant, post-Golgi transport screen; post-Golgi transport phenotypic cell assay; inhibition, % at 10 µM; 0.9% of 98,000 active; AID 739;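 note: yeast cells grown in 1536-well plates; yeast grown about 18 h at 30C before absorbance read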
# The depositor's hits bear a star; . = not tested or not shown. Rows were chosen to be rich in hits. Some 32% of all compounds tested hit in one or more screens of this group. Cut-off read from the data, not from the text of the source, unless noted: active = inhibition above about 30%; inactive = the rest.
SMILES,CYP2C9 act,CYP2C19 inhib,PostGolgi ctrl,CYP2C19 activ,CYP2C9 inhib,PostGolgi yeast
O=C(O)C1C2C=CC(O2)C1C(=O)NCCCn1ccnc1 (stereo not given),0.9,26,-2,0.7,11,-5
Cc1ccc(CNC(=O)C2(C)Oc3ccccc3NC2=O)cc1 (stereo not given),0.1,79*,-11,0.2,90*,23
CC1(C)CC(NC(=O)CCC2CCCC2)CC(C)(C)N1,0.9,-4,40*,1,13,-8
Cc1cc(C)n(-c2nc(-c3cccc(Cl)c3)cs2)n1,1.4,-4,-1,1,-36,-2
O=C1CC(NCc2ccc3c(c2)OCO3)C(=O)N1Cc1ccc2c(c1)OCO2 (stereo not given),0.8,50,7,0.5,23,5
CCOC(=O)Cn1c(S(=O)(=O)Cc2ccc(Cl)cc2)nc(-c2ccccc2)c1-c1ccccc1,0.5,48,27,0.5,50*,15
COc1cc(C)nc(OCCNS(=O)(=O)c2cc(C)ccc2C)n1,1.9,82*,5,0.2,-87,-11
COc1cc(C2C=C(C34CC5CC(CC(C5)C3)C4)NC(=S)N2)cc(OC)c1OC (stereo not given),0.5,49,2,0.5,54*,0
Cc1ccc(OCC(=O)N2CCN(C(=O)CCC3CCCC3)CC2)cc1,0.4,56*,0,0.4,56*,0
CC(C)c1nnc(NC(=O)CCC(=O)N2CCN(c3ccccn3)CC2)s1,1,1,6,1,-4,3
CCOc1cc(C)nc(N2CCN(C3CCCCC3)CC2)n1,0.6,62*,6,0.4,42,0
CCOC(=O)N1CCN(Cc2c(F)cccc2F)CC1,0.6,76*,0,0.2,36,1
O=C(NCc1ccc(Cl)cc1)c1ccc(COCC(F)(F)F)o1,0.7,51*,12,0.5,31,0
O=C(Nc1cccc(Cl)c1)NC1(C(=O)NCc2cccs2)CCCCC1,0.6,-3,11,1,42,2
CCOC(=O)c1ccc(NC2c3ccccc3C(=O)N2c2ccccn2)cc1 (stereo not given),0.8,18,3,0.8,22,1
c1ccc2c(c1)ncn2CCCCOc1ccc2c(c1)CCC2,0.9,24,37*,0.8,13,4
O=C1/C(=C/c2ccncc2)SC(=S)N1C1CCS(=O)(=O)C1 (stereo not given),0.6,75*,5,0.2,42,2
O=C1c2ccccc2C(=O)N1CCCCN(C(=O)c1ccc([N+](=O)[O-])cc1)c1ccc(Cl)cc1,0.5,40,23,0.6,54*,-1
O=C1C=C(O)CC(c2ccco2)C1 (stereo not given),.,.,2,.,.,6
O=C(COc1ccccc1)N1CCN(C(=O)c2cccc(F)c2)CC1,1,8,7,0.9,4,7
Cc1ccc(C(=O)Nc2nc(=O)n(C(=O)c3ccccc3C)s2)cc1,0.2,31,-8,0.7,82*,-7
CCn1c(CNc2ccc(F)cc2)nnc1SCC(=O)Nc1ccc(OC)cc1OC,0.9,50*,1,0.5,11,-13
CCOC(=O)c1ccc(N2C(=O)CC(Sc3nnc(C)s3)C2=O)cc1 (stereo not given),1.1,-2,-1,1,-6,4
CCC(c1nnnn1C1CCCCC1)N1CCN(C2CCCC2)CC1 (stereo not given),0.8,28,11,0.7,16,-3
Cc1cc(C(=O)NCCCn2ccnc2)cs1,0.3,88*,6,0.1,66*,1
SMILES,CYP2C9 act,CYP2C19 inhib,PostGolgi ctrl,CYP2C19 activ,CYP2C9 inhib,PostGolgi yeast
COc1ccc(Cl)cc1N/C(N)=N/c1nc(CSc2ccc(C)cc2)cc(=O)[nH]1,0.2,52*,0,0.5,76*,12
O=C(c1cnn2c(C(F)F)cc(C3CC3)nc12)N1CCc2ccccc2C1,1.7,74*,8,0.3,-71,-2
O=C(CCN1CCC(c2ccccc2)C1)c1ccccc1 (stereo not given),0.4,88*,1,0.1,58*,-1
COc1cccc(C(=O)NN2C(=O)C3C4C=CC(O4)C3C2=O)c1 (stereo not given),0.9,4,-1,1,10,5
Cc1ccc2nc3c(cc(C(=O)NCCCn4ccnc4)n3C)c(=O)n2c1,0.1,89*,8,0.1,90*,-4
CC1(c2ccccc2)CC2CC(c3ccccc3)N1O2 (stereo not given),0.5,92*,10,0.1,54*,-1
CCOc1ncccc1C(=O)Nc1ccc(Cl)cc1,0.8,7,6,0.9,23,-6
CCOC(=O)C1=C(O)/C(=C/c2cc(OC)c(OC)c(OC)c2)N=C1C,1,-2,5,1,3,4
COC(=O)CCN(C(=O)C1C2CC3CC(C2)CC1C3)c1ccccn1 (stereo not given),0.9,-10,11,1.1,5,-4
O=C(NCCN1CCOCC1)Nc1ccc(Cl)cc1Cl,1.1,6,10,0.9,-6,-2
CC(Nc1nc(N2CCCCC2)nc2ccccc12)c1ccccc1 (stereo not given),0.6,35,11,0.6,41,-8
Cc1ccc(-n2nnnc2SCC(=O)N2CCc3ccccc3C2)cc1,.,.,25,.,.,-3
CC1=C(C(N)=O)C(c2cccc(OCc3ccccc3)c2)n2nnnc2N1 (stereo not given),0.8,27,4,0.7,20,-3
O=S(=O)(c1cccc2c(S(=O)(=O)N3CCCC3)cccc12)N1CCCC1,0.8,1,-1,1,16,-2
COc1ccc(CC(=O)Nc2ccc(/C(C)=N/NC(=O)c3cccc([N+](=O)[O-])c3)cc2)cc1,1,-5,7,1,2,-2
Cc1cc(C)n2nnnc2c1C#N,1.3,-22,28,1.2,-30,8
Fc1ccc2c(c1)C1C=CCC1C(c1cc3c(cc1Br)OCO3)N2 (stereo not given),0.3,30,28,0.7,69*,5
O=C(N1CCOCC1)N1CCN(S(=O)(=O)N2CCCCC2)CC1,0.9,10,3,0.9,6,-6
Fc1ccc(CSc2nnc(Cc3sc(-c4ccccc4)nc3-c3ccccc3)o2)cc1,0.3,15,-3,0.9,72*,-9
Cc1ccc2nc(SCC(=O)N3c4ccccc4CC3C)c(C)cc2c1 (stereo not given),0.3,38,28,0.6,67*,-12
CCCCCOC(=O)c1c(N)n(CCOC)c2nc3ccccc3nc12,0.5,28,17,0.7,48,9
CCOC(=O)CSC1=C(C#N)C(c2ccccc2C)C2=C(CCCC2=O)N1 (stereo not given),0.2,50*,10,0.5,79*,0
COc1ccc(/C=N\NC(=O)COc2ccccc2Cl)cc1Cn1nc(C)cc1C,0.8,8,9,0.9,20,-3
CC(C)(Oc1cccc2ccccc12)C(=O)O,1,5,15,1,4,-12
